Assay [1] has as its system U-2932. Kind of assay: growth inhibition by drug alone (1 - RLU/untreated control) (fraction); higher = stronger inhibition. The note with it: 177Lu-lilotomab satetraxetan 0 ug/ml. The procedure, abridged: (§1)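 Growth inhibition was calculated from RealTime-Glo RLU against untreated no-drug wells. Values equal 1 − RLU/mean of 48 untreated no-drug wells per plate, read daily from day 3 after 1 h at 37°C. RIVA and U-2932 cells, with or without 18 h pretreatment by a radiolabelled anti-CD37 antibody conjugate (~600 MBq/mg; 0.5 µg/ml RIVA, 1 µg/ml U-2932), were washed and plated at 3,000 cells/well on compound-printed plates at 10/100 nM (RIVA) or 10/1,000 nM (U-2932).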

Assay [2] concerns U-2932. The experiment in a line: growth inhibition by drug plus 177Lu-lilotomab satetraxetan (1 - RLU/untreated control) (fraction); higher = stronger inhibition. The conditions noted are these: 177Lu-lilotomab satetraxetan 1 ug/ml. The method in brief:
as §1

Another assay deals with RIVA. The assay is described as above. The conditions noted are these: 177Lu-lilotomab satetraxetan 0.5 ug/ml. The procedure, abridged: as §1

As to `Cc1ccc(C(=O)N(CCCN)[C@@H](c2oc3cc(Cl)ccc3c(=O)c2Cc2ccccc2)C(C)C)cc1`, the “growth inhibition by drug alone” value in the assay with U-2932 [1] (10 nM, time (day): 3) worked out at 0.962; with U-2932 [1] (10 nM, time (day): 4), 0.968; in the assay on U-2932 [1] (10 nM, time (day): 5), 0.974; in the assay with U-2932 [1] (10 nM, time (day): 6) it was 0.977; in the assay with U-2932 [1] (1000 nM, time (day): 3), 0.962; in the assay with U-2932 [1] (1000 nM, time (day): 4) it was 0.97. Besides, the “growth inhibition by drug alone” value with U-2932 [1] (1000 nM, time (day): 5) stood at 0.976; in the assay on U-2932 [1] (1000 nM, time (day): 6), 0.98. Moreover, the “growth inhibition by drug plus 177Lu-lilotomab satetraxetan” value was 0.964 in the assay on U-2932 [2] (10 nM, time (day): 3); 0.974 in the assay on U-2932 [2] (10 nM, time (day): 4); 0.981 in the assay with U-2932 [2] (10 nM, time (day): 5); 0.984 with U-2932 [2] (10 nM, time (day): 6); 0.968 in the assay on U-2932 [2] (1000 nM, time (day): 3); 0.976 in the assay on U-2932 [2] (1000 nM, time (day): 4). Also, the “growth inhibition by drug plus 177Lu-lilotomab satetraxetan” value in the assay with U-2932 [2] (1000 nM, time (day): 5) came out at 0.982; with U-2932 [2] (1000 nM, time (day): 6), 0.985; in the assay with RIVA (10 nM, time (day): 3) it was 0.963; in the assay with RIVA (10 nM, time (day): 4) it was 0.976; in the assay with RIVA (10 nM, time (day): 5), 0.981; with RIVA (10 nM, time (day): 6), 0.985. For the same compound, the “growth inhibition by drug plus 177Lu-lilotomab satetraxetan” value with RIVA (100 nM, time (day): 3) was 0.953; in the assay on RIVA (100 nM, time (day): 4), 0.973; with RIVA (100 nM, time (day): 5), 0.979; in the assay on RIVA (100 nM, time (day): 6), 0.981.
As for `COc1ccc(C2CC(c3ccccc3)=NN2c2ccc(S(N)(=O)=O)cc2)cc1` (stereo not drawn), the “growth inhibition by drug alone” value in the assay with U-2932 [1] (10 nM, time (day): 3) is 0.0454; in the assay on U-2932 [1] (10 nM, time (day): 4), 0.0281; with U-2932 [1] (10 nM, time (day): 5), -0.0412; with U-2932 [1] (10 nM, time (day): 6) it was -0.122; with U-2932 [1] (1000 nM, time (day): 3), -0.0544; with U-2932 [1] (1000 nM, time (day): 4) it was 0.00397. Besides, the “growth inhibition by drug alone” value is -0.0999 in the assay on U-2932 [1] (1000 nM, time (day): 5) and -0.129 in the assay with U-2932 [1] (1000 nM, time (day): 6). For the same compound, the “growth inhibition by drug plus 177Lu-lilotomab satetraxetan” value was 0.0153 with U-2932 [2] (10 nM, time (day): 3); 0.0306 with U-2932 [2] (10 nM, time (day): 4); 0.0246 in the assay with U-2932 [2] (10 nM, time (day): 5); 0.0751 in the assay with U-2932 [2] (10 nM, time (day): 6); -0.0784 with U-2932 [2] (1000 nM, time (day): 3); 0.0449 in the assay on U-2932 [2] (1000 nM, time (day): 4). In addition, the “growth inhibition by drug plus 177Lu-lilotomab satetraxetan” value in the assay with U-2932 [2] (1000 nM, time (day): 5) was -0.00789; in the assay on U-2932 [2] (1000 nM, time (day): 6) it was 0.0654; in the assay with RIVA (10 nM, time (day): 3), 0.344; in the assay with RIVA (10 nM, time (day): 4), 0.49; in the assay on RIVA (10 nM, time (day): 5), 0.534; in the assay on RIVA (10 nM, time (day): 6) it was 0.554. The “growth inhibition by drug plus 177Lu-lilotomab satetraxetan” value with RIVA (100 nM, time (day): 3) is 0.412; in the assay on RIVA (100 nM, time (day): 4), 0.495; in the assay on RIVA (100 nM, time (day): 5), 0.491; in the assay on RIVA (100 nM, time (day): 6), 0.476.

The values are drawn from the supplement of paper PMC6897291.
